ADAM10 inh – inhibitors of human ADAM10; inhibition, % at 7 µM; O14672; recombinant ADAM10, EDANS/DABCYL FRET peptide cleavage, 3 h; hit rate 0.62% among 370,000;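 active = inhibition above a per-campaign cutoff equal to the mean of compounds falling between control-based bounds plus 3 SD, cut at about 20% in these data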;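 note: 0% = DMSO wells while the 100% control is not disclosed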
ADAM17 inh – ADAM17 inhibition, QFRET primary screen. recombinant ADAM17, EDANS/DABCYL FRET peptide cleavage. inhibition, % at 6.95 µM. hit rate 0.83% among 370,000. AID 720648;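 active = inhibition above the mean of compounds lying between control limits plus 3 SD, set per campaign, cut at about 8.5% in these data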;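 note: 0% = DMSO-only wells as the low control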
sPLA2-III inh – Inhibits HGIII-sPLA2 liposome hydrolysis, primary screen; Q9NZ20; QFRET BODIPY PC-A2 liposome hydrolysis, fluorescence; inhibition, % at 12.2 µM; hit rate 0.56% among 370,000;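 active = inhibition above mean plus 3 SD of compounds lying within the high and low control bounds, cut at about 19% in these data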;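 note: 0% = median of test compound wells and 100% = no enzyme DMSO wells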
CendR NRP1 mod – NRP-1/CendR interaction modulation. inhibition, % at 25 µM. hit rate 0.85% among 360,000. FAM-RPARPAR peptide binding to NRP-1, fluorescence polarization. O14786;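 active = inhibition or corrected inhibition above about 18%, plus a signal ratio from 0.5 to 1.5, limit read from the data, passing the limit was not always enough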
KLK7 zymogen act – activators of human kallikrein-7 zymogen; activation, % at 7 µM; AID 652039; purified proKLK7, EDANS-DABCYL substrate fluorescence; 100% is mature enzyme control, 0% vehicle; P49862; hit rate 0.9% among 370,000;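 active = activation above the mean of all tested compounds plus 3 SD, computed per campaign excluding outliers beyond control limits, cut at about 13% in these data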
Target sequence (P49862 whole entry, looked up): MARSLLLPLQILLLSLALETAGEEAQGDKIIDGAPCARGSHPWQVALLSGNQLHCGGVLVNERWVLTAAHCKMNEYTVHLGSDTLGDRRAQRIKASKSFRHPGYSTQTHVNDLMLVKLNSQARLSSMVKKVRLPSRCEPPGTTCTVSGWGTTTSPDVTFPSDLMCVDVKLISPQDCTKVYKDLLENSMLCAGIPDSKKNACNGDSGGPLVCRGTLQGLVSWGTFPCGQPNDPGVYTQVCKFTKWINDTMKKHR
proKLK7 act conf – confirmation of human kallikrein-7 zymogen activators. shares compounds with KLK7 zymogen act. purified proKLK7, EDANS-DABCYL substrate fluorescence; scaled: vehicle 0, mature enzyme 100. activation, % at 7 µM. hit rate 68% among 3,200;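 active = activation, as change over the incubation, above the mean of all tested compounds plus 3 SD, cut at about 13% in these data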
EDANS-DABCYL int – counter-screen for kallikrein-7 activators: EDANS-DABCYL optical interference; EDANS-DABCYL substrate fluorescence interference, no enzyme, 4 h; solvent 0%, active enzyme control 100%; shares compounds with KLK7 zymogen act; activation, % at 7 µM; AID 686952; hit rate 80% among 3,200;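 active = activation above the all-compound mean plus 3 SD, ignoring values outside control-based bounds, cut at about 4.8% in these data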;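 note: value is the 4 h activation minus the activation read at time zero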
* = called active by the depositor; i = inactive; / = no result shown. Sampled rows, rich in hits. Any-hit rate of the full collection: about 3.4%.

SMILES	ADAM10 inh	ADAM17 inh	sPLA2-III inh	CendR NRP1 mod	KLK7 zymogen act	proKLK7 act conf	EDANS-DABCYL int
CS(=O)(=O)N(CC(=O)N1CCOCC1)c1ccc2c(c1)OCO2	5	2	5	-1	17*	0	0
CC(C)(C)C(=O)Nc1ccccc1C(=O)NCc1ccco1	-8	2	3	-4	0	/	/
CN(C)CCNC(=O)c1cc2c(s1)-c1ccccc1OC2	i	i	-4	-14	68*	72*	68*
Cc1c(-c2cccc(NC(=O)c3cccs3)c2)nc2ncccn12	i	i	9	-10	62*	47*	62*
COc1ccc(CN(CCN2CCOCC2)C(=O)c2cccc(F)c2)cc1OC	-8	1	5	/	-1	/	/
Cc1ccc2c(c1)COc1c3ccc(C(=O)N[C@@H](C)CO)cc3nn1-2	-500	-146	-1	5	14*	7	4
O=C(O)c1cc2ccc(O)cc2oc1=O	i	i	2	-4	104*	65*	73*
CN1C(=O)c2cc(NC(=O)c3ccccc3)ccc2OC[C@H]2O[C@@H](CC(=O)NCC3CC3)CC[C@@H]21	4	-8	-24	/	0	/	/
Cc1coc2c1c(C)cc1oc(=O)c(CC(=O)N[C@@H](C)C(=O)O)c(C)c12	i	-375	3	0	29*	24*	27*
CCCC[C@H]1C2CC(OC(=O)Nc3cccc(C(F)(F)F)c3)C(C2)[C@H]2CCCCN21 (stereo not given in full)	1	0	2	/	0	/	/
CN(CCC#N)C(=O)COC(=O)c1ccccc1OCc1ccccc1Cl	4	-1	-10	5	0	/	/
O=C1c2ccccc2C(=O)N1CCSc1ncn[nH]1	-3	-5	-1	-3	7	/	/
COC(=O)C1CN(Cc2ccc(F)cc2)CCS(=O)(=O)N1Cc1cn(Cc2ccc(C)cc2)nn1 (stereo not given)	-1	0	-4	/	0	/	/
Nn1c(SCc2cccc3ccccc23)nnc1-c1cc(-c2ccc(F)cc2)n[nH]1	-3	0	2	/	0	/	/
COc1ccc(OC)c(/C=N\NC(=O)c2ccc(=O)n(C)c2)c1	-131	-38	2	-13	16*	12	10*
C=CCN(C)C(C#Cc1ccccc1)Cc1ccccc1 (stereo not given)	-1	1	-1	/	/	/	/
Nc1cnnc(N/N=C\c2ccccc2)c1Cl	i	-216	-1	-2	13*	2	3
COc1ccc2cc(C(N)=O)c(=Nc3ccccc3)oc2c1	i	-244	5	4	-1	/	/
CC1CN(CC(=O)Nc2nc(-c3ccc(Cl)cc3)cs2)CC(C)O1 (stereo not given)	6	-2	-10	-7	50*	1	1
COc1cc2c(cc1OC)CN(Cc1cc(=O)n3c(-c4ccccc4)csc3n1)CC2	i	-230	-2	-12	33*	-16	-10
CCO[C@@H]1OC(C(=O)N2CCN(Cc3ccccc3)CC2)=C[C@H](c2ccc(C(F)(F)F)cc2)[C@H]1CCCO	5	0	-10	6	0	/	/
C=CCN=C1NC(c2ccc(Cl)cc2)C(C(=O)OC)=C(C)N1Cc1ccccc1C(F)(F)F (stereo not given)	3	-1	-3	/	0	/	/
CC(C)=CCC/C(C)=C/CNCC(=O)N1c2ccccc2[C@]2(C)C[C@@H]3C(=O)N(C/C=C(\C)CCC=C(C)C)CC(=O)N3[C@H]12	-5	-3	-3	/	1	/	/
CCN(CC)S(=O)(=O)c1ccc2c3c(cccc13)C(=O)N2	i	-130	-1	0	23*	15*	21*
c1cc(-c2cnc3cccnn23)c2cccnc2c1	i	-262	16	18	18*	18*	22*
SMILES	ADAM10 inh	ADAM17 inh	sPLA2-III inh	CendR NRP1 mod	KLK7 zymogen act	proKLK7 act conf	EDANS-DABCYL int
CC(C)c1ccc2[nH]c3c(c2c1)CCCC3=O	-369	-119	-9	-10	14*	-5	-3
CS(=O)(=O)Oc1ccc2c(c1)O/C(=C\c1cccnc1)C2=O	-16	-10	-5	12	16*	15*	15*
COC(=O)C1CN(C2CCCC2)CCS(=O)(=O)N1Cc1cn(Cc2ccc(OC)cc2)nn1 (stereo not given)	2	-2	-1	/	0	/	/
Cc1nn(-c2ccccc2)nc1C(=O)Nc1ccccc1C(=O)NCC1CC1	3	-5	5	/	0	/	/
C=CCn1c(N)c(C(=O)OCCC)c2nc3ccccc3nc21	i	i	3	4	60*	52*	50*
Cc1ccc2c(c1)c1c(n2CC(O)Cn2ccnc2C)C(=O)CCC1 (stereo not given)	-234	-74	-5	-14	17*	9	15*
Oc1ccc(C=Nc2ccccc2-c2nc3ccccc3[nH]2)c(O)c1	i	i	-5	-12	38*	-88	-96
CN1CCN(Cc2c(O)ccc3cc(-c4ccccn4)c(=O)oc23)CC1	i	i	3	11	67*	77*	69*
C=CCN1[C@@H](CC(C)C)COc2cccc(N3CCCC3)c2S1(=O)=O	-5	-3	16	/	0	/	/
Cc1cccc(NC(=O)N2CCC(N(C)CCC(C)C)CC2)c1	-13	-2	8	/	0	/	/
C=CCOC(=O)N1CCN(C(=O)c2ccc3c(c2)nc(C)n3C2CCCC2)CC1	3	1	13	/	1	/	/
Cc1ccccc1C(=O)Nc1cccc(NC(=S)NC(=O)c2cccs2)c1	11	8	5	-8	0	/	/
O=C(Nc1ccc(Oc2ccccc2)cc1)C1CCN(c2nnc(-n3cccc3)s2)CC1	4	1	8	/	1	/	/
CN(C)c1ccc(-c2cccc(C3CC=CC4C3C(=O)N(Cc3ccccc3)C4c3ccc4ccccc4c3)c2)cc1 (stereo not given)	1	-1	10	-5	1	/	/
Cc1cnc(-c2nnc(N(C)C(=O)c3cccnc3)s2)cn1	-21	-8	5	8	42*	72*	74*

High-throughput results: PubChem BioAssay, several laboratories
